Measurements: PubChem BioAssay (EPA / NIEHS)
Where “and” joins values, the source holds several entries; their conditions need not be identical. Equal entries are not always repeated. Results filed as inconclusive are left out. Calls of active or inactive are those of the source. How the source made its calls: active means hit-call score of the fitted dose curve at least 0.9, where 1 is the maximum; inconclusive means response in the unintended direction; inactive means score below 0.9.

Assay: TOX21_p53_BLA_p2_viability: Viability Assessment in the Tox21 HCT-116 p53 Agonism Beta-lactamase Assay, Phase 2 (AID 2283591);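 further: compound exposure lasted 16 h at 37 °C; actives lower the ATP signal meaning cytotoxicity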
How it was run: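 Cytotoxicity readout: CellTiter-Glo ATP luminescence, 30 min at room temperature, after the beta-lactamase read. Cells were HCT116 exposed 16 h at 37C to compounds pin-transferred at 217-fold dilution from DMSO stocks.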

Row | SMILES | AC50 | outcome
1 | CCCCCCCCCCCCCCCC[N+](C)(C)Cc1ccccc1 | 42.5 µM (active) and 23 µM (active) | 
2 | CCc1ccc(C(c2ccc(CC)cc2)C(Cl)Cl)cc1 |  | inactive
3 | CCCCCC=O |  | inactive
4 | O=C(C=Cc1ccccc1)OCC=Cc1ccccc1 |  | inactive
5 | CCCCNc1ccccc1 |  | inactive
6 | Nc1ccc([N+](=O)[O-])cc1O |  | inactive
7 | CCN(CC)c1ccc2c(C)cc(=O)oc2c1 |  | inactive
8 | Nc1cc(Cl)c(N)c(Cl)c1 |  | inactive
